Cdc25B inh – inhibitors of Cdc25B phosphatase catalytic domain, primary screen, biochemical, OMFP fluorescence; M-phase inducer phosphatase 2 (Homo sapiens), P30305; recombinant Cdc25B, OMFP fluorescence Ex485/Em525; inhibition, %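 (compounds tested at 10 µM final in the well)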; hit rate 0.1% among 65,000; AID 368, 2006; in the data active means inhibition above about 50%
MKP-1 inh – MKP-1 phosphatase inhibitors, primary screen, biochemical, in vitro; hit rate 0.15% among 65,000; inhibition, %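 (compounds tested at a single concentration somewhere between 10 and 100 µM)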; recombinant MKP-1, OMFP hydrolysis fluorescence; Dual specificity protein phosphatase 1 (Homo sapiens), P28562;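 active means inhibition above about 50%, limit read from the data; inconclusive means inhibition over screen mean plus 3 SD, below that limit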
Her2 expr inh – inhibitors of Her2 protein expression, primary screen, SKBR-3 cells, AlphaScreen, 66K library | Receptor tyrosine-protein kinase erbB-2 (Homo sapiens), P04626 | SKBR-3 HER2 protein level, 18-24 h; hits give low values | HER2 level % of control, % at 10 µM | hit rate 0.69% among 65,000 | AID 645, 2007;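 active means HER2 level under 5% of the carrier-only control; inconclusive means no clear call, values can overlap the other calls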;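 further: lower value means stronger loss of Her2 protein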
SK-BR-3 tox 24h – SK-BR-3 proliferation inhibitors, primary screen, cell-based, human, 24 h | SK-BR-3 viability, CellTiter-Glo ATP luminescence; hits give low values | viability, % at 10 µM | hit rate 0.47% among 41,000;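 active means viability at or below the median of all test compounds minus 3 SD, in both replicates if run twice, cut at about 45% in these data; inconclusive means duplicate replicates that disagree with each other; inactive means viability above that cutoff in every replicate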
Hsp90 block – tumor Hsp90 inhibitors, primary screen, cell lysate, fluorescence polarization, NCI-N417 lysate. hit rate 0.35% among 64,000. inhibition, % at 30 µM. Heat shock protein HSP 90-alpha (Homo sapiens), P07900. Cy3B-geldanamycin FP displacement;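 active means inhibition above 50%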
Large screens that a line does not name were inactive. Most compounds without a hit are left out; they make up all but 1.5% or so of the library.

CCn1c(SCC(=O)N2CCCc3ccccc32)nc2c1c(=O)n(C)c(=O)n2C	none
Cc1cc(C)n(CCn2nc(C)cc2C)n1	none
OC[C@H]1O[C@@H](n2cnc3c(NC4CCCC4)ncnc32)C(O)[C@H]1O (stereo partly specified)	none (no result: Cdc25B inh, MKP-1 inh, Her2 expr inh, SK-BR-3 tox 24h)
O=c1ccc2ccc(O)c(O)c2o1	Hsp90 block 69.4 (no result: Cdc25B inh, MKP-1 inh, Her2 expr inh, SK-BR-3 tox 24h)
COc1ccc(-c2nnc3n2N=C(c2ccccc2)CS3)cc1OC	SK-BR-3 tox 24h 24.0
CC1(C)NC(=O)N(CC(O)CN2C(=O)NC(C)(C)C2=O)C1=O	SK-BR-3 tox 24h 42.9
Cc1cccc(-c2nnc3n2N=C(c2ccccc2)CS3)c1	none
Cc1ccc(NC(=O)CC2SCCNC2=O)cc1Cl (stereo unspecified)	Hsp90 block 54
O=C1COc2ccc(C(=O)COC(=O)Cn3cnc4ccccc43)cc2N1	none
NC(=NCc1ccc(Cl)c(Cl)c1)NC(=O)c1nc(Cl)c(N)nc1N	none (no result: Cdc25B inh, MKP-1 inh, Her2 expr inh, SK-BR-3 tox 24h)
Cc1nnc(SCCn2c(N3CC(C)CC(C)C3)nc3c2c(=O)n(C)c(=O)n3C)s1 (stereo unspecified)	Hsp90 block 68.2
CCC(Sc1nc2cc3c(cc2c(=O)n1Cc1ccco1)OCO3)C(=O)Nc1cccc(OC)c1 (stereo unspecified)	Her2 expr inh -16.9 (no result: SK-BR-3 tox 24h)
CCN(C(=O)COC(=O)c1cc(C)n(-c2ccc(F)cc2)c1C)C1CCS(=O)(=O)C1 (stereo unspecified)	Her2 expr inh -20.1 (no result: SK-BR-3 tox 24h)
CC1(C)NC(=O)N(CC(O)CN2CCOCC2)C1=O (stereo unspecified)	none
COc1ccc(-c2cn3c(C)c(C(=O)N4CCN(c5ccc(OC)cc5)CC4)sc3n2)cc1	none (no result: SK-BR-3 tox 24h)
O=C(CCn1c(=O)[nH]c2ccccc2c1=O)Nc1ccccc1	Cdc25B inh 101.8 (no result: SK-BR-3 tox 24h)
Cc1nnc(SCCn2c(Br)nc3c2c(=O)n(C)c(=O)n3C)s1	none
Nc1ccc2c(c1)N1CCN=C1S2	none
CCc1nnc(NC(=O)CSc2nnc(CNc3ccc(Cl)cc3)o2)s1	none
CCOc1cc(C(=O)CSc2nnc(CNc3ccc(Cl)cc3)o2)ccc1NC(=O)CC	Her2 expr inh -22
CC(=O)c1sc(N2C(=O)c3oc4ccccc4c(=O)c3C2c2ccc(C)o2)nc1C (stereo unspecified)	none (no result: SK-BR-3 tox 24h)
COC1=C(OC)C(=O)c2ccccc2C1=O	Hsp90 block 93 (no result: Cdc25B inh, MKP-1 inh, Her2 expr inh, SK-BR-3 tox 24h)
CN1/C(=C/C(=O)c2nc(S(C)(=O)=O)ncc2Cl)C(C)(C)c2ccccc21	Her2 expr inh -15.3 (no result: SK-BR-3 tox 24h)
N#C/C(C(=O)N1CCOCC1)=C1/SC(Cc2ccccc2)C(=O)N1c1ccccc1 (stereo unspecified)	none
COc1ccc(CNC(=O)C2CCCN2S(=O)(=O)c2ccc(S(=O)(=O)N(C)C)cc2)cc1 (stereo unspecified)	SK-BR-3 tox 24h 33
CCOC(=O)CNC(=O)c1ccc2[nH]c3c(c2c1)CCCC3	none (no result: SK-BR-3 tox 24h)
Cc1ccccc1-n1nc2c(c1NC(=O)c1cc3ccccc3oc1=O)CS(=O)(=O)C2	Her2 expr inh 1.1 (no result: SK-BR-3 tox 24h)
O=C(c1ccco1)N(Cc1ccco1)c1ccc(O)cc1	Her2 expr inh -16
OC[C@H]1O[C@@H](n2cnc3c(Nc4ccccc4)ncnc32)C(O)[C@H]1O (stereo partly specified)	none (no result: Cdc25B inh, MKP-1 inh, Her2 expr inh, SK-BR-3 tox 24h)
COc1ccc(-n2nc3c(c2NC(=O)c2cc(Br)ccc2Cl)CS(=O)C3)cc1 (stereo unspecified)	none (no result: SK-BR-3 tox 24h)
CCOc1ccccc1N(CC(=O)N1CCCCCC1)S(C)(=O)=O	none
Cc1ccc(-c2noc(C3CCCN(C(=O)c4ccc(F)cc4F)C3)n2)cc1 (stereo unspecified)	SK-BR-3 tox 24h 42.0
O=c1c(O)c(-c2cc(O)c(O)c(O)c2)oc2cc(O)cc(O)c12	Hsp90 block 100 (no result: Cdc25B inh, MKP-1 inh, Her2 expr inh, SK-BR-3 tox 24h)
CCS(=O)(=O)NCc1ccc2[nH]c3c(c2c1)CCCC3	Hsp90 block 70.8 (no result: SK-BR-3 tox 24h)
CCOc1ccc(/C(O)=C2\C(=O)C(=O)N(c3cc(C)on3)C2c2ccccc2OC)cc1 (stereo unspecified)	Her2 expr inh -22
Cc1ccc(-c2ccc(/C=N/c3ncn[nH]3)o2)cc1Cl	SK-BR-3 tox 24h 34.9
O=c1c2cc(N3CCOCC3)ccc2[nH]c(=S)n1Cc1ccco1	MKP-1 inh 81.4 (no result: SK-BR-3 tox 24h)
CC1(C)CC(=O)C2=C(C1)OC1=C(C(=O)CC(C)(C)C1)C2c1ccc(O)cc1O	Her2 expr inh -0.6 (no result: SK-BR-3 tox 24h)
O=S(=O)(Nc1ccc2c(c1)CCC2)c1cccs1	Her2 expr inh -26 (no result: SK-BR-3 tox 24h)
O=C(c1n[nH]c(=O)c2ccccc12)N1CCN(C2c3ccccc3-c3ccccc32)CC1	MKP-1 inh 51.8, Hsp90 block 89.7 (no result: SK-BR-3 tox 24h)
O=c1[nH]c2cc(Cl)ccc2n1-c1ccccc1	none
CCOc1ccccc1N(CC(=O)N1CCOCC1)S(=O)(=O)c1ccccc1	Her2 expr inh -21.1
CN1/C(=C\C(=O)c2ccco2)C(C)(C)c2ccccc21	none (no result: SK-BR-3 tox 24h)
N=S(=O)(O)Cc1noc2ccccc12	none (no result: Cdc25B inh, MKP-1 inh, Her2 expr inh, SK-BR-3 tox 24h)
CCn1c(SCC(=O)Nc2nc3ccc(OC)cc3s2)nc2c1c(=O)n(C)c(=O)n2C	MKP-1 inh 50.0
COc1ccccc1NC(=O)c1sc2nc(-c3ccco3)ccc2c1N	Her2 expr inh -0.3
CCOc1ncccc1C(=O)OCc1cc(=O)n2c(n1)sc1ccccc12	none (no result: SK-BR-3 tox 24h)
Cc1cc(C)c(NC(=O)C[C@H](CC(=O)O)c2cccc3ccccc23)c(C(=O)N2CCC3(CCCC3)CC2)c1	none (no result: Cdc25B inh, MKP-1 inh, Her2 expr inh, SK-BR-3 tox 24h)
COc1cccc(-n2c(SCC(=O)O)nnc2-c2cccnc2)c1	Her2 expr inh -17.7
N#C/C(C(=O)NCc1ccccc1)=C1\SC(CCO)C(=O)N1c1ccccc1 (stereo unspecified)	Cdc25B inh 84.1
CC(C)C1C2CCC(C2)C1N (stereo unspecified)	none (no result: Cdc25B inh, MKP-1 inh, Her2 expr inh, SK-BR-3 tox 24h)
CCCC(C)N(CC)CCNc1cc(OC)cc2cccnc12 (stereo unspecified)	none (no result: Cdc25B inh, MKP-1 inh, Her2 expr inh, SK-BR-3 tox 24h)
CC(C)CCNC(=O)C1CCN(c2nc3ccccc3o2)CC1	Cdc25B inh 71 (no result: SK-BR-3 tox 24h)
CCOc1ccc(S(=O)(=O)Nc2cc(Sc3ncn[nH]3)c3oc(=O)sc3c2)cc1	Hsp90 block 53.9
Cc1nc2ccccn2c1/C(O)=C1\C(=O)C(=O)N(CCCN(C)C)C1c1ccc(Cl)cc1 (stereo unspecified)	none (no result: SK-BR-3 tox 24h)
CCC(=O)N1CCNC(=O)C1CC(=O)Nc1ccc(C)c(Cl)c1 (stereo unspecified)	none
Cc1ccc(N(Cc2ccco2)C(=O)c2cccc(S(=O)(=O)N(C)C)c2)cc1	none (no result: SK-BR-3 tox 24h)
COc1ccc(-n2nc3c(c2NC(=O)c2ccc(Br)cc2)CS(=O)C3)cc1 (stereo unspecified)	Hsp90 block 55 (no result: SK-BR-3 tox 24h)
COc1cc2c(cc1OC)CN(c1ccc(-c3ccccc3OC)nn1)CC2	Her2 expr inh -3.7
COc1ccc(S(=O)(=O)Nc2ccc(O)c3ccccc23)cc1	Her2 expr inh 3.4 (no result: SK-BR-3 tox 24h)
Cc1ccccc1NC(=O)CSc1nc(N)c(C#N)c(-c2cccs2)c1C#N	none
CCCCc1ccc(S(=O)(=O)Nc2cc(OC)cc3cccnc23)cc1	none (no result: Cdc25B inh, MKP-1 inh, Her2 expr inh, SK-BR-3 tox 24h)

Source: PubChem BioAssay
